Source: PubChem BioAssay
HT1080 IDH1KD tx – toxicity to HT-1080 IDH1 knockdown cells (counter line) | HT-1080 IDH1 knockdown viability, ATP luminescence, 48 h | 2% of 360,000 active | AID 686971 | Potency, µM (highest dose often 46.1 µM), without a hit: at the top dose activity, negative = toxicity, usual class: cytotoxic;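 further: 0% = DMSO wells and -100% = cell-free medium wells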
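Using the IDH1-knockdown HT-1080 line run in the same batch and compound series as the NT line, viability after 48 h at 37 °C was determined by CellTiter-Glo luminescence and expressed as % activity.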
TGFb SMAD3 inh – blocks TGF-b signaling; HepG2 CAGA-GFP TGF-b/SMAD3 reporter, GFP fluorescence, 18 h; TGF-beta stimulated, 500 pg/mL final; Potency, µM (top dose mostly 46.1 µM), for inactives: at the top dose activity, negative = inhibition, most hits filed as inhibitors; 1.2% of 410,000 active; AID 588855; further: on the % scale 0 is the no-effect control and ±100 the full control effect; nearly all actives have a fitted effect of over 65% in size
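Per well, imaged GFP fluorescence of HEPG2 CAGA-GFP cells gives the signal; cells get compound, then TGF-beta (500 pg/mL final), 18 h at 37 degrees C; %Activity versus -TGF-beta and +DMSO controls.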
DT40 TDP1 CPT – growth inhibition of DT40 Tdp1-/-;hTDP1 cells with camptothecin (screen for TDP1 inhibitors); chicken DT40 Tdp1-/-;hTDP1 cells + 20 nM CPT, ATP luminescence, 48 h; Potency, µM (top dose mostly 46.2 µM), inactives show top-dose activity change, negative = growth inhibition, most hits filed as inhibitors; 12% of 420,000 active; further: on the % scale 0 is the no-effect control and ±100 the full control effect; nearly all actives have a fitted effect of over 55% in size
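Chicken DT40 Tdp1-/- cells stably complemented with human TDP1 were seeded at 400 cells/well in medium containing 20 nM camptothecin, exposed to pin-transferred compounds, and grown at 37 °C for at least 48 hr. Viability was read as ATP luminescence.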
HT1080NT lethal – kills 2HG-producing HT-1080-NT fibrosarcoma cells | AID 686970 | 1.6% of 360,000 active | HT-1080-NT fibrosarcoma viability, CellTiter-Glo ATP luminescence, 48 h | Potency, µM (doses to about 46.1 µM), without a hit: at the highest dose activity, negative = less viability, actives largely listed as cytotoxic;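 further: NT is the 2HG producing partner of a matched IDH1 knockdown line; 0% = DMSO-treated cells and -100% = media-only wells without cells; nearly all actives have a fitted effect of over 55% in size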
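Toxicity toward the 2HG-producing NT line was scored as %Activity, normalised to DMSO and no-cell wells, from CellTiter-Glo luminescence after 48 hours' treatment.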
HepG2 tox – counter-screen for TGF-b inhibitors: cytotoxicity in HepG2 cells; HepG2 CAGA-GFP viability, ATP luminescence, 18 h; Potency, µM (doses to about 46.1 µM), for inactives: at the top dose activity change, negative = cytotoxicity, usual class: cytotoxic; 0.76% of 410,000 active; AID 588856
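CellTiter-Glo luminescence gave cytotoxicity after 18 hours at 37 degrees C. The cells were HepG2 CAGA-GFP in 1% FBS DMEM, stimulated with 500 pg/mL TGF-beta after compound addition. %Activity was normalised to no-cell wells (complete cell-killing) and DMSO (no toxicity), and curves were fitted and classified.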
DT40 TDP1 no CPT – qHTS for Inhibitors of human tyrosyl-DNA phosphodiesterase 1 (TDP1): qHTS in cells in absence of CPT | DT40 Tdp1-/- hTDP1 cells, no CPT, ATP luminescence, 48 h | Potency, µM (titrated, usually from 46.2 µM), for inactives: at the top dose activity change, negative = growth inhibition, usual class: inhibitors | 15% of 420,000 active; further: on the % scale 0 is the no-effect control and ±100 the full control effect; nearly all actives have a fitted effect of over 55% in size
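A cellular qHTS used chicken DT40 cells lacking endogenous Tdp1 but carrying stably transfected human TDP1. Compounds were applied without camptothecin, and cell growth kinetics were judged by ATP-dependent luminescence after ≥48 hr.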
* hit, by the source's call; u = inconclusive; x = no result shown; ! = repeats disagree; [ ] = another dose, or the depositor's remark. Rows were chosen to be rich in hits. Some 17% of all compounds tested hit in one or more screens of this group. The call rests on the fitted dose curve; in most records, active means well fitted curve in the direction sought with a large enough effect; inconclusive means small, poorly fitted or top-dose-only effect, or another doubt; inactive means no such curve, though single readings can be large; an effect the other way counts as inactive or inconclusive. Potency means the concentration at half of the fitted maximal effect.

SMILES	HT1080 IDH1KD tx	TGFb SMAD3 inh	DT40 TDP1 CPT	HT1080NT lethal	HepG2 tox	DT40 TDP1 no CPT
COc1ccc(C2C=C(c3ccccc3)Nc3nc(NC(=O)/C=C/c4ccccc4OC)nn32)cc1 (stereo not drawn)	x	-1.0%	5.8µM*	x	-23.0%	2.59µM*
C[C@@H]1CN([C@@H](C)CO)C(=O)Cc2cc(NC(=O)Nc3ccc(C(F)(F)F)cc3)ccc2O[C@@H]1CN(C)S(=O)(=O)c1ccc(Cl)cc1	23.1µM*	u	u	u	-43.5%	14.6µM*
Cc1ccc2c(=O)cc(C(=O)Nc3ccc(S(=O)(=O)N(C)c4ccccc4)cc3)oc2c1C	x	22.2%	1.8%	x	14.5%	-6.4%
Cc1ccc(NC(=O)CSc2nc3ccccc3c(=O)n2CCC(=O)NC2CCCCC2)cc1C	x	2.0%	-14.0%	x	5.0%	-4.6%
Cc1cccc(NC(=O)Cc2c(F)cccc2Cl)n1	-8.8%	-1.7%	0.1%	5.6%	-5.1%	-11.2%
CCN1C(=NCC(C)C)N[C@@H](c2cccc(C(F)(F)F)c2)C(C(=O)OC)=C1C	-9.8%	-11.9%	u	-14.3%	-13.8%	20.6µM*
Oc1c(Cl)cc(Cl)c2c1NCCC2	-21.7%	14.1µM*	6.51µM*	-1.7%	-45.5%	10.3µM*
Cc1cccc(C)c1-c1ccc(CN2C(CC(C)C)C(=O)N(Cc3cn(CCO)nn3)CCS2(=O)=O)cc1 (stereo not drawn)	-19.5%	u	u	-10.9%	-83.8%	u
O=C(c1ccco1)N1CCC2(CC1)CN(c1ccc(-c3ccccc3)cc1)C2	x	x	7.31µM*	x	x	9.2µM*
O=C(CNC(=O)c1cccc(F)c1)N/N=C/c1ccc([N+](=O)[O-])s1	-20.8%	u	18.4µM*	-29.1%	-126.2%	5.8µM*
CCc1ccc(Sc2cc(C(=O)NCCN3CCOCC3)c3ccccc3n2)cc1	-15.4%	-3.2%	u	-11.8%	-4.4%	14.6µM*
O=C(O)c1nccnc1C(=O)Nc1ccc(Cl)cn1	1.7%	-19.2%	-11.3%	-1.4%	-18.6%	-18.4%
CC(NC(=O)COC(=O)c1ccc(N(C)C)cc1)c1ccccc1 (stereo not drawn)	18.4µM*	-23.5%	u	-21.2%	-13.4%	u
COc1cc2c(cc1NC(=O)CSc1ccccc1)oc1ccccc12	12.7%	0.0%	u	7.2%	-5.6%	u
COc1ccc(Oc2c(Cl)cnn(-c3ccc(C)cc3)c2=O)cc1	-3.6%[9.24 µM]	u	u	u	-38.8%	25.9µM*
Cc1ccc(N(C)C(=O)C2CCN(S(=O)(=O)c3c(C)noc3/C=C/c3c(C)cc(C)cc3C)CC2)cc1	x	u	u	x	-3.1%	20.6µM*
COc1ccccc1C(=O)N/N=C(\C)c1ccc(NC(=O)C2CC2)cc1	17.9%	-0.9%	4.5%	28.4%	13.3%	-17.3%
Cc1cc2ncn(-c3ncnc4scc(-c5ccccc5)c34)c2cc1C	-0.5%	-18.3%	u	-7.3%	-14.4%	18.4µM*
c1cncc(CNc2ncncc2-c2ccc3c(c2)OCO3)c1	x	x	6.51µM*	x	x	10.3µM*
O=C(/C=C/c1ccc(F)cc1)N1CCCN(C(=O)/C=C/c2ccc(F)cc2)CC1	0.9%	u	16.4µM*	5.6%	-28.0%	u
CC(NCC(O)COc1ccc2ccccc2c1)c1ccccc1 (stereo not drawn)	13µM*	u	16.4µM*	18.4µM*	11.2µM*	16.4µM*
